# Laboratory results as given in PubChem BioAssay (Tox21).
# Where “and” joins values, the source holds several entries; their conditions need not be identical. Equal entries are not always repeated. Results filed as inconclusive are left out. Where a call stands in place of a potency, no number is given. Calls of active or inactive are those of the source. Calls come from the whole dose curve.
# Test: qHTS assay to identify small molecule antagonists of the estrogen receptor alpha (ER-alpha) signaling pathway using the BG1 cell line (AID 743080);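 note: BG1 cells stimulated with 17beta-estradiol alongside compound; nearly all actives have a fitted effect of over 25% in size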
# Settings: BG1Luc4E2 ERE-luciferase antagonist mode, luminescence; series mostly up to 70.3 µM
# Description: National Center for Advancing Translational Sciences [NCATS]
# NIH Chemical Genomics Center [NCGC]
# U.S. Environmental Protection Agency [EPA]
# National Institutes of Environmental Health Sciences [NIEHS]
# National Toxicology Program [NTP]
# U.S. Food and Drug Administration [FDA]
# Estrogen receptor (ER), a nuclear hormone receptor, plays an important role in development, metabolic homeostasis and reproduction. Endocrine disrupting chemicals (EDCs) and their interactions with steroid hormone receptors like ER causes disruption of normal endocrine function. Therefore, it is important to understand the effect of environmental chemicals on the ER signaling pathway. To identify ER antagonists, BG1-Luc-4E2 cell line (provided by Dr. Michael Denison from University of California) has been used to screen the Tox21 10K compound library. BG1Luc4E2 cell line endogenously expresses full-length ER-alpha and is stably transfected with a plasmid containing four estrogen responsive elements (ERE) upstream of a luciferase reporter gene.
# Tox21 Assay Protocol Summary:
# BG1-Luc-4E2 cells were cultured in phenol red free assay medium containing 10% charcoal stripped FBS for 5 days before the assay was performed. The cells were dispensed at 4,000 cells/4 uL of assay medium per well into white wall/solid-bottom 1536-well plates using a Multidrop Combi (ThermoFisher Scientific, Waltham, MA) dispenser. The assay plates were incubated at a 37C and 5% CO2 for 24 h, and then 23 nL of compounds dissolved in DMSO, positive controls or DMSO only was transferred to the assay plate using a Pintool station (Kalypsys, San Diego, CA), followed by addition of 1 uL of 17beta-estradiol in assay medium using a Flying Reagent Dispenser (Aurora Discovery, San Diego, CA). After the plates were incubated at 37 C and 5% CO2 for 21.5 h, 1 uL of CellTiter-Fluor reagent (Promega, Madison, WI) of measuring cytotoxicity was added using Flying Reagent Dispenser (FRD) to each well. The assay plates were incubated at 37 C and 5% CO2 for additional 30 min and the fluorescence intensity was quantified by a ViewLux plate reader (PerkinElmer, Shelton, CT). For measuring luciferase reporter gene activity, 4 uL of ONE-Glo reagent (Promega) was added to each plate using an FRD and luminescence was quantified by a ViewLux plate reader after 30 min incubation at room temperature.
# Potency is the fitted concentration of half-maximal effect.
row,Structure (SMILES),Potency
1,OCCc1ccncc1,inactive
2,CC(CCl)OC(C)CCl (stereo not given),inactive
3,O=C(c1ccc(Cl)cc1)c1ccc(Cl)cc1,inactive
4,CC1(C)C(=O)NC(=O)N1CO,inactive
5,CCc1cnc(C(=O)O)c(C(=O)O)c1,inactive
6,CC(C)C[C@H](NC(=O)[C@H](Cc1ccccc1)NC(=O)c1cnccn1)B(O)O,66.8 nM (active) and 53.1 nM (active)
7,C=Cc1ccc(C=C)cc1,inactive
8,O=c1[nH]nc(-c2ccc([N+](=O)[O-])o2)o1,inactive
9,CC(C)(C(=O)O)c1ccc(C(O)CCCN2CCC(C(O)(c3ccccc3)c3ccccc3)CC2)cc1 (stereo not given),inactive
10,CO[C@@H]1[C@@H](O[C@@H]2O[C@H](C)[C@@H](O[C@H]3C[C@@](C)(O)[C@@H](O)[C@H](C)O3)[C@H](N(C)C)[C@H]2O)[C@@H](CC=O)C[C@@H](C)[C@@H](O[C@@H]2CC[C@H](N(C)C)[C@@H](C)O2)/C=C/C=C/C[C@@H](C)OC(=O)C[C@H]1OC(C)=O,inactive
11,CCCCCO,inactive
12,CC1(COc2ccc(CC3SC(=O)NC3=O)cc2)CCCCC1 (stereo not given),inactive
13,CCOC(=O)CC(O)(CC(=O)OCC)C(=O)OCC,inactive
14,C(/C=C/C=C/Nc1ccccc1)=Nc1ccccc1,inactive
15,CCCCOC(=O)C(C)Oc1ccc(Oc2ccc(C(F)(F)F)cn2)cc1 (stereo not given),inactive
16,O=C(N[C@@H](Cc1ccccc1)[C@@H](O)C(=O)N1C[C@@H](O)[C@@H](O)C1)c1cc2cc(Cl)ccc2[nH]1,inactive
17,CCC1=C(C)CN(C(=O)NCCc2ccc(S(=O)(=O)NC(=O)NC3CCC(C)CC3)cc2)C1=O (stereo not given),inactive
18,NC(=O)c1ccccc1C(N)=O,inactive
19,CCCc1ccc(OC)cc1,inactive
20,O=C(Cl)c1ccc(F)c(Cl)c1,inactive

row,Structure (SMILES),Potency
1,Cc1nc2sccn2c(=O)c1CCN1CCC(=C(c2ccc(F)cc2)c2ccc(F)cc2)CC1,29.8 µM (active)
2,CCCC1CCCC(=O)O1 (stereo not given),inactive
3,CC(C)=CCC[C@H](C)CCO,inactive
4,CCCCCCCCCCCC(=O)OCC,inactive
5,CC(C)=CCC/C(C)=C/C=N/O,inactive
6,CCCCCCC/C=C/C=O,inactive
7,Cc1ccccc1CCO,inactive
8,CCCCCCCCS,inactive
9,CC(O)CN (stereo not given),inactive
10,CC1(C)CC(O)CC(C)(C)N1[O],inactive
11,CC(=O)c1cccnc1,inactive
12,SCCOCCOCCS,inactive
13,CCOC(OCC)OCC,inactive
14,CCCCCCCCCCCCN1CCOCC1,inactive
15,Nc1ccc(F)cc1F,inactive
16,C/C(=C(\CCO)SS/C(CCO)=C(\C)N(C=O)Cc1cnc(C)nc1N)N(C=O)Cc1cnc(C)nc1N,inactive
17,COc1cc(CNC(=O)CCCC/C=C/C(C)C)ccc1O,inactive
18,C/C(=C\C(C)CC(C)CC(C)C)C1CC(=O)OC1=O (stereo not given),inactive
19,N#CCCCC(C#N)CCC#N (stereo not given),inactive
20,O=C(O)c1c2ccccc2cc2ccccc12,inactive
